This passage reports relative cell viability results from the supplement of paper PMC9492666.

Each structure is given as a SMILES string. Where a name gives a salt, the structure may show the parent alone.
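Note: viability read out with the CCK-8 kit in 96-well plates, screening a set of 303 compounds acting on lipid metabolism targets.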

The test system of the first experiment is HCC1937. Briefly: relative cell viability, compound alone, vs DMSO (fraction of DMSO control); higher = less growth inhibition. Conditions: 72 h.
As to `C=C(C)[C@@H]1CC[C@]2(CO)CC[C@]3(C)[C@H](CC[C@@H]4[C@@]5(C)CC[C@H](O)C(C)(C)[C@@H]5CC[C@]43C)[C@@H]12` [Betulin], the relative cell viability came out at 0.886.

Take `Nn1nnc2ccccc21` [1-Aminobenzotriazole]: the relative cell viability worked out at 1.07.

On to `CC(C)(Oc1ccc(C(=O)c2ccc(Cl)cc2)cc1)C(=O)O` [Fenofibric acid], for which the relative cell viability was 0.686.

In the case of `O=C(c1ccc(-c2nc3ccc(F)cc3o2)cc1)N1CCN(C(=O)C2(O)CC2)CC1`, the relative cell viability came to 0.831.

Compound `CC(C)=CCC(O)C1=CC(=O)c2c(O)ccc(O)c2C1=O` (single isomer, unassigned; (+)) [(+)-Shikonin] returned a relative cell viability of 0.2.

As for `NC(N)=N/N=C/c1cccc(Cl)c1Cl` [Raphin1 acetate], the relative cell viability is 1.01.

In the next experiment the test system is MDA-MB-231. The experiment is described as above. Conditions: 72 h.
In turn, `O=C(O)CC[C@H](O)C(=O)O` [L-2-Hydroxyglutaric acid disodium] registered a relative cell viability of 1.

`O=C(O)C(O)Cc1ccc(O)c(O)c1` (stereo not given) [Sodium Danshensu]: the relative cell viability came out at 0.818.

`COc1ccc(N(C(=O)Nc2c(C)cccc2C)c2cc(Nc3ccc(N4CCN(C)CC4)cc3)ncn2)c(OC)c1` yielded a relative cell viability of 1.11.

In turn, `O=C(O)c1cccc(N=Nc2c(O)[nH]c3ccc(S(=O)(=O)NCc4ccc(F)cc4)cc23)c1` gave a relative cell viability of 0.938.

`CCCCCCCCCCCC1=C(O)C(=O)C=C(O)C1=O` [Embelin]: the relative cell viability turned out to be 0.983.

In the case of `O=C(NN1CCCCC1)c1nn(-c2ccc(Cl)cc2Cl)c(-c2ccc(C#Cc3ccc(C(F)(F)F)cc3)s2)c1CNS(=O)(=O)N1CCCC1`, the relative cell viability worked out at 0.893.

In the case of `COc1ccc(C(=O)/C=C/c2ccccc2)cc1` [4'-Methoxychalcone], the relative cell viability was 0.889.

As to `COc1cc(O)c2c(c1)O[C@H](c1ccc(O)cc1)CC2=O` [Sakuranetin], the relative cell viability worked out at 0.941.

Compound `O=C(O)c1ccnc(N2CC(O)(c3ccc(OCc4c(-c5c(Cl)cccc5Cl)noc4C4CC4)cc3Cl)C2)c1` [Cilofexor] returned a relative cell viability of 0.885.

Turning to `C[C@H](CCC(=O)O)[C@H]1CC[C@H]2[C@@H]3CC[C@@H]4C[C@H](O)CC[C@]4(C)[C@H]3CC[C@]12C` [Lithocholic acid], the relative cell viability is 0.99.

For the compound `CC(C)OC(=O)C(C(=O)OC(C)C)=C1SC=CS1` [Malotilate], the relative cell viability stood at 0.828.

In turn, `O=C(Nc1ccncc1)c1cc([N+](=O)[O-])ccc1Cl` registered a relative cell viability of 0.831.

Turning to `O=C(Nc1cccnc1)N1CCC(Cc2cccc(Oc3ccc(C(F)(F)F)cn3)c2)CC1`, the relative cell viability was 1.01.

As to `CCCCC[C@H](O)CC(=O)CCc1ccc(O)c(OC)c1` [6-Gingerol], the relative cell viability amounted to 0.862.

With `CCCC[S+]([O-])c1sc2nc(-c3cccs3)cc(-c3ccccc3)c2c1N` (stereo not given), the relative cell viability was 0.806.

In turn, `CC(C)(Oc1ccc(C(=O)c2ccc(Cl)cc2)cc1)C(=O)O` [Choline Fenofibrate] came in with a relative cell viability of 1.07.

For the compound `C[N+](C)(C)CC(O)CC(=O)[O-]` (stereo not drawn) [L(-)-Carnitine], the relative cell viability is 0.876.

Take `O=C(O)c1cc2c(Cl)c(N3CCN(S(=O)(=O)c4c(Cl)cccc4Cl)CC3)ccc2o1` [Vonafexor]: the relative cell viability was determined as 1.16.

For `CC(C)OC(=O)CCC/C=C\C[C@@H]1[C@@H](CC[C@@H](O)CCc2ccccc2)[C@H](O)C[C@@H]1O` [Latanoprost], the relative cell viability is 0.88.

Turning to `COC(=O)c1sccc1S(=O)(=O)Nc1ccc(Nc2ccccc2)cc1OC`, the relative cell viability was determined as 0.871.

`COC(=O)c1cc(Cl)c(O)c(S(=O)(=O)Nc2cc(-c3ccccc3)c(F)cc2F)c1` showed a relative cell viability of 0.833.

Compound `O=P(O)(O)OC(CO)CO` [β-Glycerol phosphate disodium salt pentahydrate] registered a relative cell viability of 0.874.

On to `CCCCCCCCCCCCCCOc1ccc(C(=O)OCC(=O)N(C)CC(=O)OCC)o1` [Olumacostat Glasaretil], for which the relative cell viability was found to be 0.863.

Regarding `O=C(O)CN(CC(=O)O)c1ccccc1OCCOc1ccccc1N(CC(=O)O)CC(=O)O`, the relative cell viability turned out to be 0.899.

`Nc1ncnc2c1ncn2C1OC(COP(=O)(O)O)C(O)C1O` (stereo not given) [Adenosine 5'-monophosphate monohydrate]: the relative cell viability was determined as 1.03.

Compound `C/C=C(\CC[C@@H](C)[C@H]1CC[C@H]2[C@@H]3CC=C4C[C@@H](O)CC[C@]4(C)[C@H]3CC[C@]12C)C(C)C` [Fucosterol] came in with a relative cell viability of 0.968.

Compound `CC1=C(/C=C/C(C)=C/C=C/C(C)=C/C=C/C=C(C)/C=C/C=C(C)/C=C/C2=C(C)C(=O)[C@@H](O)CC2(C)C)C(C)(C)C[C@H](O)C1=O` [Astaxanthin] came in with a relative cell viability of 1.13.

As to `CNC(=O)c1cccc(NC(=O)N2CCC(Oc3ccccc3Cl)CC2)c1`, the relative cell viability worked out at 0.974.

The compound `COC(=O)/C=C/c1cccc(N(Cc2ccc(-c3ccc(N(C)C)cc3)cc2)C(=O)C2CCCCC2)c1` [Fexaramine] gave a relative cell viability of 0.924.
